Results reported in PubChem BioAssay (Tox21).
Inconclusive results are not listed. Calls of active or inactive are those of the source. The call rests on the fitted dose curve; in most records, active means well fitted curve in the direction sought with a large enough effect in the repeat runs; inconclusive means weak or mixed curves; inactive means no such curve, though single readings can be large; an effect the other way counts as inactive or inconclusive.

Tests used:
[1] = qHTS RealTime-Glo MT Cell Viability Assay in HEK293 cells - 16 hour (AID 1224872); further: top concentration of the series differs between compounds; nearly all actives have a fitted effect of over 50% in size
Summary of the method: (§1)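 Nonlytic real-time viability readout: viable cells convert prosubstrate to NanoLuc substrate, giving luminescence proportional to live cell number. HEK293, 600 cells/well, compound added after 5 h, continuous culture at 37 C.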

[2] = qHTS RealTime-Glo MT Cell Viability Assay in HepG2 cells - 8 hour (AID 1224873); further: nearly all actives have a fitted effect of over 55% in size
Summary of the method: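 Real-time viability: cells seeded at 600 per well together with NanoLuc and cell-permeant prosubstrate, compounds added after 5 h incubation. Luminescence tracked at 0, 8, 16, 24, 32 and 40 h of exposure.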

[3] = qHTS RealTime-Glo MT Cell Viability Assay in HEK293 cells - 40 hour (AID 1224874); conditions: RealTime-Glo luminescence; max response: stronger effect = lower value; further: nearly all actives have a fitted effect of over 50% in size
Summary of the method: (§2)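 Kinetic, non-lysing viability readout. Seed HEK293 (600/well) with reagent, incubate 5 h at 37 C/5% CO2, pin 23 nL compound in DMSO, incubate at 37 C, read luminescence at 0, 8, 16, 24, 32, 40 h.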

[4] = A CellTox Green Cytotoxicity Assay to monitor cytotoxicity in HEK293 cells - 24 hour (AID 1224875); further: series mostly up to about 77 µM; nearly all actives have a fitted effect of over 45% in size
Summary of the method: (§3)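 Real-time, in one plate: 600 HEK293 cells/well with dead-cell DNA dye, pinned compound after 5 h, 37 C incubation over 40 h; viable cells give no appreciable fluorescence.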

[5] = A CellTox Green Cytotoxicity Assay to monitor cytotoxicity in HepG2 cells - 16 hour (AID 1224876); further: nearly all actives have a fitted effect of over 45% in size
Summary of the method: (§4)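 Cytotoxicity was tracked as dead-cell DNA fluorescence in HepG2 cells treated with test compounds at 37 C; each time-point value comes from one kinetic series spanning 0, 8, 16, 24, 32 and 40 h.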

[6] = qHTS RealTime-Glo MT Cell Viability Assay in HepG2 cells - 32 hour (AID 1224877); further: nearly all actives have a fitted effect of over 55% in size
Summary of the method: (§5)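 Luminescence read-out: viable HepG2 cells reduce a prosubstrate to a NanoLuc substrate, giving a signal proportional to live cell number. Reads taken at 0, 8, 16, 24, 32 and 40 h of compound exposure at 37 C.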

[7] = A CellTox Green Cytotoxicity Assay to monitor cytotoxicity in HepG2 cells - 40 hour (AID 1224879); further: nearly all actives have a fitted effect of over 40% in size
Summary of the method: as §4

[8] = qHTS RealTime-Glo MT Cell Viability Assay in HEK293 cells - 0 hour (AID 1224880); further: top concentration of the series differs between compounds; nearly all actives have a fitted effect of over 45% in size
Summary of the method: as §2

[9] = A CellTox Green Cytotoxicity Assay to monitor cytotoxicity in HEK293 cells - 32 hour (AID 1224881); further: nearly all actives have a fitted effect of over 40% in size
Summary of the method: as §3

[10] = A CellTox Green Cytotoxicity Assay to monitor cytotoxicity in HepG2 cells - 0 hour (AID 1224882); further: nearly all actives have a fitted effect of over 35% in size
Summary of the method: as §4

[11] = A CellTox Green Cytotoxicity Assay to monitor cytotoxicity in HepG2 cells - 32 hour (AID 1224883); further: nearly all actives have a fitted effect of over 50% in size
Summary of the method: as §4

[12] = A CellTox Green Cytotoxicity Assay to monitor cytotoxicity in HEK293 cells - 8 hour (AID 1224884); further: nearly all actives have a fitted effect of over 35% in size
Summary of the method: as §3

[13] = qHTS RealTime-Glo MT Cell Viability Assay in HepG2 cells - 16 hour (AID 1224885); further: nearly all actives have a fitted effect of over 50% in size
Summary of the method: as §5

[14] = qHTS RealTime-Glo MT Cell Viability Assay in HEK293 cells - 24 hour (AID 1224886)
Summary of the method: as §1

[15] = qHTS RealTime-Glo MT Cell Viability Assay in HEK293 cells - 8 hour (AID 1224887)
Summary of the method: as §2

[16] = A CellTox Green Cytotoxicity Assay to monitor cytotoxicity in HEK293 cells - 16 hour (AID 1224888); further: nearly all actives have a fitted effect of over 35% in size
Summary of the method: as §3

[17] = qHTS assay to identify small molecule antagonists of the estrogen receptor alpha (ER-alpha) signaling pathway using the BG1 cell line in the presence of 0.1 nM 17-beta-estradiol - cell viability counter screen (AID 1259241); further: nearly all actives have a fitted effect of over 40% in size
Summary of the method: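 Estradiol-stimulated (0.1 nM) VM7Luc4E2 cells exposed to compounds 22 hr; viability measured by fluorescence of cleaved CellTiter-Fluor substrate after 30 min.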

[18] = A CellTox Green Cytotoxicity Assay to monitor cytotoxicity in HepG2 cells - 24 hour (AID 1224878); further: nearly all actives have a fitted effect of over 45% in size
Summary of the method: as §4

[19] = A CellTox Green Cytotoxicity Assay to monitor cytotoxicity in HepG2 cells - 8 hour (AID 1224890); further: nearly all actives have a fitted effect of over 45% in size
Summary of the method: as §4

[20] = qHTS RealTime-Glo MT Cell Viability Assay in HepG2 cells - 0 hour (AID 1224889); further: nearly all actives have a fitted effect of over 50% in size
Summary of the method: as §5
On the % scale 0 is the no-effect control and ±100 the full control effect.

C[C@@H](Oc1ccc(CNC(=O)c2cccnc2Oc2ccc3c(c2)OCO3)c(F)c1)C(=O)O
inactive: Potency [1] | outcome [2] | max response [3] 9.55% | outcome [4] | outcome [5] | outcome [6] | Potency [7] | Potency [8] | Potency [9] | outcome [10] | Potency [11] | Potency [12] | outcome [13] | Potency [14] | Potency [15] | outcome [16] | Potency [17]

COc1cc(C(=S)N2CCOCC2)cc(OC)c1OC
inactive: Potency [1] | outcome [2] | max response [3] 4.79% | outcome [4] | outcome [6] | outcome [18] | Potency [7] | Potency [8] | Potency [9] | outcome [10] | Potency [11] | Potency [12] | Potency [14] | Potency [15] | outcome [16] | outcome [19] | Potency [17]

Cc1cc2cc3c(C)cc(=O)oc3c(C)c2o1
inactive: Potency [1] | outcome [2] | max response [3] -18.2% | outcome [5] | outcome [6] | outcome [18] | Potency [7] | Potency [8] | Potency [9] | outcome [10] | Potency [11] | Potency [12] | outcome [13] | Potency [14] | Potency [15] | outcome [16] | Potency [17]

O=C(NCC(O)CO)c1c(I)c(C(=O)NCC(O)CO)c(I)c(N(CCO)C(=O)CO)c1I (stereo unspecified)
inactive: Potency [1] | outcome [2] | max response [3] 8.98% | outcome [5] | outcome [6] | outcome [18] | Potency [7] | Potency [8] | Potency [9] | outcome [10] | Potency [11] | Potency [12] | outcome [13] | Potency [14] | Potency [15] | outcome [16] | Potency [20] | outcome [19] | Potency [17]

BrCCCCCBr
inactive: Potency [1] | outcome [2] | max response [3] 19.9% | outcome [4] | outcome [6] | outcome [18] | Potency [7] | Potency [8] | Potency [9] | outcome [10] | Potency [11] | Potency [12] | outcome [13] | Potency [14] | Potency [15] | outcome [16] | Potency [20] | outcome [19] | Potency [17]

COCCOCCOCCOCCO
inactive: Potency [1] | outcome [2] | max response [3] 4.56% | outcome [4] | outcome [6] | outcome [18] | Potency [7] | Potency [8] | Potency [9] | outcome [10] | Potency [11] | outcome [13] | Potency [14] | Potency [15] | outcome [16] | Potency [20] | outcome [19] | Potency [17]

C=COCCOCCOCCOC=C
inactive: Potency [1] | outcome [2] | max response [3] 1.1% | outcome [5] | outcome [6] | outcome [18] | Potency [7] | Potency [8] | Potency [9] | outcome [10] | Potency [11] | Potency [12] | Potency [14] | Potency [15] | outcome [16] | Potency [20] | outcome [19] | Potency [17]

CCCCN
inactive: Potency [1] | outcome [2] | max response [3] 9.77% | outcome [4] | outcome [6] | outcome [18] | Potency [7] | Potency [8] | Potency [9] | outcome [10] | Potency [11] | Potency [12] | outcome [13] | Potency [14] | Potency [15] | outcome [16] | Potency [20] | outcome [19] | Potency [17]

N[C@@H](CCC(=O)Nc1ccc([N+](=O)[O-])cc1)C(=O)O
inactive: Potency [1] | outcome [2] | max response [3] -16.1% | outcome [4] | outcome [5] | outcome [6] | Potency [7] | Potency [8] | Potency [9] | outcome [10] | Potency [11] | outcome [13] | Potency [14] | Potency [15] | outcome [16] | Potency [20] | outcome [19] | Potency [17]

Cc1cccc(C)c1NC(=O)c1ccccc1C(=O)O
inactive: Potency [1] | outcome [2] | max response [3] 2.81% | outcome [5] | outcome [6] | outcome [18] | Potency [7] | Potency [8] | Potency [9] | outcome [10] | Potency [11] | outcome [13] | Potency [14] | Potency [15] | outcome [16] | Potency [20] | outcome [19] | Potency [17]

O=S(=O)(O)CCN1CCN(CCO)CC1
inactive: Potency [1] | outcome [2] | max response [3] -3.48% | outcome [4] | outcome [5] | outcome [6] | Potency [7] | Potency [8] | outcome [10] | Potency [11] | Potency [12] | Potency [14] | Potency [15] | outcome [16] | Potency [20] | outcome [19] | Potency [17]

CN(C)CCOCCO
inactive: Potency [1] | outcome [2] | max response [3] -8.11% | outcome [4] | outcome [6] | outcome [18] | Potency [7] | Potency [8] | Potency [9] | outcome [10] | Potency [11] | Potency [12] | outcome [13] | Potency [14] | Potency [15] | outcome [16] | Potency [20] | Potency [17]

N[C@@H](COP(=O)(O)O)C(=O)O
inactive: activity change, negative = cytotoxicity [1] 6.19% [at 15.8 µM] | viability change, negative = cytotoxic [2] 0.974% [at 15.8 µM] | max response [3] 7.08% | activity change [4] -7.17% [at 15.8 µM] | cytotoxicity increase [5] 1.02% [at 15.8 µM] | activity change, negative = cytotoxic [6] 1.44% [at 15.8 µM] | cytotoxicity increase [7] -0.277% [at 15.8 µM] | activity change, negative = cytotoxicity [8] 12.6% [at 15.8 µM] | cytotoxicity increase [9] -6.18% [at 15.8 µM] | cytotoxicity [10] 0.162% [at 15.8 µM] | cytotoxicity increase [11] -0.733% [at 15.8 µM] | cytotoxicity increase [12] -2.54% [at 15.8 µM] | activity change, negative = cytotoxic [13] 1.13% [at 15.8 µM] | activity change, negative = cytotoxicity [14] 1.75% [at 15.8 µM] | activity change, negative = cytotoxicity [15] 10.1% [at 15.8 µM] | activity change [16] -5.61% [at 15.8 µM] | cytotoxicity increase [19] 3.11% [at 15.8 µM] | activity change, negative = cytotoxicity [17] 0.527% [at 19 µM]

O=C(O)CCSSCCC(=O)O
inactive: Potency [1] | outcome [2] | max response [3] 7.07% | outcome [4] | outcome [5] | outcome [6] | Potency [7] | Potency [9] | outcome [10] | Potency [11] | Potency [12] | outcome [13] | Potency [14] | Potency [15] | outcome [16] | Potency [20] | Potency [17]

Cc1ccc2c(c1)OCC(=O)CO2
inactive: Potency [1] | outcome [2] | max response [3] -8.18% | outcome [4] | outcome [6] | outcome [18] | Potency [7] | Potency [8] | Potency [9] | Potency [11] | Potency [12] | Potency [14] | Potency [15] | outcome [16] | outcome [19] | Potency [17]

CCCCCCCCCCCCCC
inactive: Potency [1] | outcome [2] | max response [3] 3.06% | outcome [5] | outcome [6] | outcome [18] | Potency [7] | Potency [8] | Potency [9] | outcome [10] | Potency [11] | Potency [12] | outcome [13] | Potency [14] | Potency [15] | outcome [16] | Potency [20] | Potency [17]

CC(C)(C)c1nnc(NS(=O)(=O)c2ccc(N)cc2)s1
inactive: Potency [1] | outcome [2] | max response [3] 2.09% | outcome [5] | outcome [6] | outcome [18] | Potency [7] | Potency [8] | Potency [9] | outcome [10] | Potency [11] | Potency [12] | outcome [13] | Potency [14] | Potency [15] | outcome [16] | Potency [20] | outcome [19] | Potency [17]

CCC(CC)CO
inactive: Potency [1] | outcome [2] | max response [3] 3.01% | outcome [4] | outcome [6] | outcome [18] | Potency [7] | Potency [8] | Potency [9] | outcome [10] | Potency [11] | Potency [12] | outcome [13] | Potency [14] | Potency [15] | outcome [16] | outcome [19] | Potency [17]
